Source: article PMC5540273 (PLoS ONE, 2017)

system: SRC; settings: concentration: 1 μM, replicates: in singlicate; n = 1
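Further: KINOMEscan kinase panel screen.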

Compound	%Inh
CCn1c(-c2nonc2N)nc2c(C#CC(C)(C)O)nc(OC[C@H](N)c3ccccc3)cc21 [GSK943949]	1%
Cc1cccc(NC(=O)Nc2ccc(Oc3ncnc4ccn(C)c34)cc2)c1	0%
O=C(Nc1cccc(Oc2ccc3nc(NC(=O)C4CC4)cn3n2)c1)c1ccccc1C(F)(F)F	5%
O=C(Nc1ccccc1F)NC1CCN(c2ccnc(Nc3ccc(F)cc3)n2)CC1 [GSK1379800]	0%
NCCCC(NC(=O)c1cc(Br)c(-c2ccnc3[nH]ccc23)s1)c1ccccc1.O=C(O)C(F)(F)F.O=C(O)C(F)(F)F (stereo not shown) [GSK1287544]	0%
COc1cccc(C(=O)Nc2cccc(Oc3ccc4nc(NC(=O)C5CC5)cn4n3)c2)c1	94.1%
COC(=O)Nc1nc2cc(Oc3ccc(NC(=O)Nc4cc(C(F)(F)F)ccc4F)cn3)ccc2[nH]1.Cl.Cl [GW681170]	29%
Cc1ccc(C(=O)Nc2ccc(Nc3ccnc4cc(-c5nccs5)ccc34)cc2O)cc1.Cl [GW494702]	60%
CCc1ccc(-c2ccc3c(c2)-c2c(cnn2C)S(=O)(=O)N3C)cc1	0%
CN(C)S(=O)(=O)c1cc(-c2ccc3nccc(-c4cccc(S(N)(=O)=O)c4)c3c2)cnc1N [GSK1669921]	0%
COc1cccc(NC(=O)NC2CCN(c3ccnc(Nc4cc(OC)c(OC)c(OC)c4)n3)C2)c1 (stereo not shown) [GSK1379763]	10%
O=c1[nH]cc(-c2ccc(N3CCOCC3)cc2)c2sc(-c3cn[nH]c3)cc12 [GSK2276055]	0%
COc1cc(Nc2nccc(N3CCC(NC(=O)Nc4cccc(C(C)=O)c4)C3)n2)cc(OC)c1OC (stereo not shown) [GSK1379753]	10%
CN1CCN(CCCNc2nccc(-c3c(-c4ccc(F)cc4)nn4cc(C(F)(F)F)ccc34)n2)CC1 [GW621581]	14%
c1ccc(-c2cnc3nccnn23)cc1 [AH20685]	0%
Cc1ccc(C(=O)N2CC[C@@H](O)C2)cc1-n1c(C)cc(OCc2ccc(F)cc2F)c(Br)c1=O	97.7%
C[C@@H](Oc1cc(-n2cnc3cc(-c4ccnc(NCCS(C)(=O)=O)c4)ccc32)sc1C(N)=O)c1ccccc1Cl [GSK907232]	48%
Cl.c1ccc(-c2ccc3c(Nc4ccc5[nH]ncc5c4)ccnc3c2)nc1 [GW440137]	33%
Oc1cc(Nc2ccnc3cc(I)ccc23)ccc1F [GW552771]	67%

Compound	%Inh
Nc1n[nH]c2cnc(-c3ccccc3)cc12 [SB-642124]	0%
COc1cc(Nc2nccc(N3CCC(NC(=O)c4cc5ccccc5s4)C3)n2)cc(OC)c1OC (stereo not shown) [GSK1379760]	21%
C[C@@H]1CC[C@@H](C(=O)Nc2ccccc2)CN1c1cc(-c2ccc3c(N)n[nH]c3c2)nc(N)n1 [GSK2286062]	0%
Nc1ncc(-c2cccnc2)c2scc(-c3ccc4c(c3)CCN4C(=O)Cc3ccccc3)c12 [GSK683281]	37%
Cc1ccc(F)c(C(=O)Nc2cccc(-c3nn4ccccc4c3-c3ccnc(Nc4cccc(F)c4)n3)c2)c1F [GSK361061]	25%
O=C(Nc1cccc(-c2nn3ncccc3c2-c2ccnc(Nc3ccccc3)n2)c1)c1c(F)cccc1F [GSK198271]	62%
CC(C)c1nc(-c2cccc(NS(=O)(=O)c3c(F)cccc3F)c2F)c(-c2ccnc(Nc3ccc(N4CCOCC4)nc3)n2)s1 [GSK2008607]	100%
COc1cc(Nc2ncc3c(C)nc(-c4cc5ccccc5[nH]4)n3n2)cc(OC)c1OC [GW869516]	90.1%
COCCOCCOc1cc2ncc3c4ccc(C#N)cc4[nH]c3c2cc1OC	14%
O=C(O)C(F)(F)F.O=C(O)C(F)(F)F.O=c1[nH]ccc2nc(N[C@@H]3CCCNC3)nc(Nc3ccc(S(=O)(=O)N4CCOCC4)cc3)c12 [GSK2177277]	96.7%
Cc1cccc(Nc2nc(N[C@H]3CCNC3)ncc2C(N)=O)c1.Cl [GSK2197149]	85%
COc1cc(Nc2nccc(-c3c(-c4cccc(NC(=O)c5c(F)cccc5F)c4)nn4ncccc34)n2)cc(OC)c1OC [GSK327238]	99.9%
O=C(Nc1n[nH]c2cc(-c3ccoc3)ccc12)C1CC1 [SB-738481]	0%
O=C(Nc1cccc(-c2nn3ccccc3c2-c2ccnc(Nc3cccc(C(F)(F)F)c3)n2)c1)c1c(F)cccc1F [GSK292658]	15%
COC(=O)Nc1nc2ccc(Oc3ccc(NC(=O)Nc4cc(C(F)(F)F)ccc4F)cc3)cc2n1C.Cl [GW692089]	0%
Fc1ccc(-c2ncn(C3CCNCC3)c2-c2ccnc(Oc3ccc(-c4ccccc4)cc3)n2)cc1 [SB-245391]	11%
COc1cc(Nc2nccc(-c3c(-c4cccc(NC(=O)c5c(F)cccc5F)c4)nn4ccccc34)n2)cc(OC)c1OC [GSK323521]	22%
O=C(Nc1cccc(-c2nn3ccccc3c2-c2ccnc(Nc3cccc(F)c3)n2)c1)c1c(F)ccc(F)c1Cl [GSK357952]	45%
